Most compounds without a hit are left out; they make up all but 21% or so of the library.
Shiga inhibitor = inhibitors of Shiga toxin in Vero cells. Vero cells, Shiga toxin protein synthesis inhibition reporter. AID 2315. 290,000 tested, 9.2% active. inhibition, % at 38.7 µM; in the data active = inhibition mostly above about 28%, no sharp cut-off; inactive = mostly below about 43%
Pf growth 48h = inhibits P. falciparum growth in the first generation, 48 h; Potency, µM (doses to about 28.7 µM), hits mostly inhibitors; 310,000 tested, 5.9% active; P. falciparum luciferase growth in erythrocytes, 48 h
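Luminescence readout; reporter = integrated firefly luciferase in P. falciparum. RBC culture at 2% hematocrit, 0.1% parasitemia final, 37 C/5% CO2; decreased signal taken as growth inhibition.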
Pf growth 96h = P. falciparum growth inhibition at 96 hour, primary screen for plastid delayed-death inhibitors; P. falciparum luciferase reporter growth, 96 h; Potency, µM (top dose mostly 28.7 µM), hits mostly inhibitors; 320,000 tested, 6.9% active; AID 504834
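Infected RBCs, 2% Hct / 0.05% parasitemia final; luciferase-reporter P. falciparum; cpd 96 h, 37 C, 5% CO2; luciferase detection reagent; luminescence.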
HCMV inh = human cytomegalovirus inhibition; 410,000 tested, 4.5% active; HFF cells, HCMV-luciferase reporter, 72 h; hits give low values; activity change, negative = inhibition, % at 57.5 µM; in the data active = activity change below about -60%; inconclusive = no clear call, values can overlap the other calls; inactive = above about -39%
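After 16 h attachment at 37C, HFF cells received test compound and HCMV-luciferase (1 PFU/cell); reporter luminescence read 72 h later, data normalized against buffer-only and known inhibitor Salinomycin.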
HCV inh = HCV inhibition. Huh7.5.1 HCVcc-Cre infection, luciferase reporter, 44 h. Potency, µM (highest dose often 41.8 µM), hits mostly inhibitors. 340,000 tested, 3.4% active. AID 651820
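1,000 cells/well; 4 h culture; + compound; + HCVcc-Cre (~0.5 moi); 44 h; luciferase substrate, RT 15 min; read 15 sec.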
CHX counter = counter-screen hit for Shiga toxin inhibitors, cycloheximide; 300,000 tested, 12% active; AID 2314; cell reporter, cycloheximide protein synthesis inhibition counterscreen; max response, %; in the data active = max response mostly above about 13%, no sharp cut-off; inactive = mostly below about 14%; note: read at 38.3 µM for the half of the compounds with a filed dose
Each line names hits and unclear results; the compound was inactive in the other large screens. Unless noted, calls come from the whole dose curve; as a rule, active = well fitted inhibition curve with a large enough effect; inconclusive = small, poorly fitted or top-dose-only effect, or another doubt; inactive = no such curve, though single readings can be large or run the other way.

CCN(CC)CCSc1c(C(C)C)cnc2c1c(=O)n(C)c(=O)n2C	none (no result: Shiga inhibitor, Pf growth 48h, Pf growth 96h, HCV inh, CHX counter)
COc1ccc(-c2c(-c3ccccc3OC)oc3ccccc23)cc1F	Pf growth 48h 2.9µM, Pf growth 96h 2.6µM (no result: Shiga inhibitor, CHX counter)
COc1cc(/C=N/NC(=O)c2cccnc2)ccc1OS(=O)(=O)c1ccc(C)cc1	none
O=C(CSc1ncc2c(n1)-c1ccccc1N(Cc1ccc(F)cc1)S2(=O)=O)NCCc1ccccc1	none (no result: Shiga inhibitor, Pf growth 48h, Pf growth 96h, HCV inh, CHX counter)
CC(C)(C)NC(=O)COC(=O)c1ccccc1C(=O)c1ccccc1	none
COc1ccc(NC(=O)Cn2nc3c(cc2=O)CCCC3)cc1Cl	none (no result: Shiga inhibitor, Pf growth 48h, Pf growth 96h, HCV inh, CHX counter)
CCOCCCNC(=O)Cn1nc(C)n2c(cc3cc(C)ccc32)c1=O	none (no result: Shiga inhibitor, Pf growth 48h, Pf growth 96h, HCV inh, CHX counter)
CC(=O)NC12CC3CC(C1)CC(C(=O)N1CCN(S(=O)(=O)c4cccc([N+](=O)[O-])c4)CC1)(C3)C2	none (no result: Shiga inhibitor, Pf growth 48h, Pf growth 96h, CHX counter)
CCn1cc(/C=C/C(=O)c2ccc(O)cc2)c(C)n1	CHX counter 12.9
CN(C)C/C=C(/c1ccc(Br)cc1)c1cccnc1	Pf growth 48h 12µM, Pf growth 96h 15µM, HCV inh inconclusive (no result: Shiga inhibitor, CHX counter)
CN1CCN(C(=O)CN2C(=O)CC(C)(C)S(=O)(=O)c3ccccc32)CC1	none (no result: Pf growth 48h, Pf growth 96h)
CSc1ccccc1NC(=O)CSc1nncs1	none
CCOC(=O)c1cnc2ccc(OCC)cc2c1NCc1ccccc1	Shiga inhibitor 42.1, Pf growth 48h 11.7µM, Pf growth 96h inconclusive, HCMV inh -72.9, HCV inh 10µM, CHX counter 19.4
Cc1cc(-c2nnc(CCC(=O)N3CCN(Cc4cccc(F)c4)CC3)o2)c(C)o1	Shiga inhibitor 42.3, Pf growth 48h inconclusive, CHX counter 19.0
O=C(c1ccc2c(=O)n(C3CCCC3)c(=S)[nH]c2c1)N1CCCCCC1	Pf growth 48h inconclusive, Pf growth 96h inconclusive, HCMV inh inconclusive, HCV inh inconclusive
O=C(NCc1ccon1)C1CCC(=O)N(Cc2cccc(C(F)(F)F)c2)C1 (centres undefined)	CHX counter 20.2
CC1CCCC(C)N1CC(O)Cn1c2ccccc2c2ccccc21 (centres undefined)	none
COc1ccc(C)cc1Nc1ccc(C(=O)O)cc1[N+](=O)[O-]	none
O=C(COC(=O)Cc1ccc(F)cc1)Nc1ccc(Cl)cn1	none (no result: Shiga inhibitor, CHX counter)
CN(C)CCc1c[nH]c2ccc(CC3COC(=O)N3)cc12 (centres undefined)	none (no result: Shiga inhibitor, HCMV inh, HCV inh, CHX counter)
Cc1ccc(CNCc2c(C(=O)O)n(Cc3ccc(C)cc3)c3cc(C)ccc23)cc1	HCMV inh -107 (no result: Shiga inhibitor, Pf growth 48h, Pf growth 96h, HCV inh, CHX counter)
O=C(Nc1ccc(F)cc1)C1CCN(S(=O)(=O)c2ccc3[nH]c(=O)oc3c2)CC1	Pf growth 96h 13µM
CC(=O)c1c(O)cc(O)cc1O	none (no result: Shiga inhibitor, Pf growth 48h, Pf growth 96h, CHX counter)
Cc1cccc(C)c1OCC(=O)OC/C(O)=C(\C#N)c1nc2ccccc2[nH]1	HCMV inh inconclusive
Cc1cc(C)cc(OCC(=O)OC/C(O)=C(\C#N)c2nc3ccccc3[nH]2)c1	HCMV inh -80.7
CC#CCCC(=O)N1C=Cc2ccccc2C1C#N (centres undefined)	Pf growth 48h 2.3µM
COc1cccc(-c2c(-c3cc(OC)cc(OC)c3)n(C)c3ccc(-c4ccc(OC)nc4)cc23)c1	Pf growth 48h inconclusive, Pf growth 96h inconclusive (no result: Shiga inhibitor, CHX counter)
O=C(Nc1ccccc1)C1CC(=O)N(Cc2ccccc2)C1 (centres undefined)	none
Cc1ccccc1NC(=O)c1ccco1	Pf growth 96h inconclusive (no result: Shiga inhibitor)
Cc1ccccc1Nc1nc(N)nc(COC(=O)c2cccn2C)n1	Shiga inhibitor 69, HCV inh inconclusive, CHX counter 36 (no result: Pf growth 48h)
CN1CCN(c2nc(-c3ccccc3)nc3c2oc2ccccc23)CC1	Pf growth 48h inconclusive, Pf growth 96h 5.9µM
Cc1ccc(NC(=O)C2C3CCCCC32)cc1[N+](=O)[O-] (centres undefined)	Shiga inhibitor 58, Pf growth 96h inconclusive, CHX counter 48
COC(=O)c1ccc2c(c1)N(Cc1nc(-c3cccc(C)c3)oc1C)C(=O)C1CCCN21 (centres undefined)	Pf growth 96h inconclusive (no result: Pf growth 48h, HCMV inh, HCV inh)
C=Cc1ccc(Cn2c(C(=O)O)c(CNCc3ccccc3)c3ccc(C)cc32)cc1	HCMV inh -102 (no result: Pf growth 48h, Pf growth 96h, HCV inh)
CCOC(=O)c1c(N2C(=O)C3C4C=CC(C4)C3C2=O)sc2c1CCC(C)C2 (centres undefined)	Pf growth 96h 13.1µM
COc1ccccc1CC(NC(C)=O)C(=O)NC1CCN(C(=O)c2ccc([N+](=O)[O-])cc2)CC1 (centres undefined)	Pf growth 96h 6.6µM

Assay outcomes (PubChem)
